Shown are actives, neighbours in structure and some others; about 11% of the full set was active somewhere.
L3MBTL1 block – inhibitors of human L3MBTL1 | actives 0.66% (n = 230,000) | AlphaScreen L3MBTL1–H3K9me1 peptide binding | Potency, µM (top dose mostly 57.1 µM), without a hit: top-dose activity, negative = inhibition, actives largely listed as inhibitors | AID 485360 | Q9Y468; also: potency is read from the fitted curve at half-maximal effect; % is scaled to controls: 0 for no effect and ±100 for the full control effect; nearly all actives have a fitted effect of over 60% in size
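Read-out is AlphaScreen signal from streptavidin donor and nickel chelate acceptor beads (10 ug/mL final each) bridging L3MBTL1 (50 nM) and biotinylated K9-monomethylated H3(1-15) peptide (75 nM), after 30 min compound exposure at room temperature.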
G9a inh – blocks human histone lysine methyltransferase G9a. actives 8.8% (n = 350,000). Potency, µM (titrated, usually from 102 µM), inactives show top-dose activity, negative = inhibition, most hits filed as inhibitors. Q96KQ7. G9a H3K9 monomethylation, AlphaScreen, 2 h; also: potency is read from the fitted curve at half-maximal effect; % is scaled to controls: 0 for no effect and ±100 for the full control effect; nearly all actives have a fitted effect of over 75% in size
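Quantitative HTS format: methyltransferase activity on a biotin-tagged H3K9 peptide is measured by AlphaScreen, using a rabbit anti-monomethyl-H3K9 antibody with streptavidin donor and anti-IgG acceptor beads. Final levels are 20 nM enzyme, 500 nM peptide, 20 uM SAM; 2 h RT.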
PI5P4Ka inh – PI5P4K alpha (human) kinase inhibition; P48426; PI5P4Kalpha enzyme, ADP-Glo luminescence, 60 min; active compounds read low; max response, %; actives 1.2% (n = 330,000); AID 652105; active = max response of -50% or lower; inconclusive = between -30% and -50%; inactive = -30% or higher; also: value at the top dose of about 77 µM; % is scaled to controls: 0 for no effect and ±100 for the full control effect
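Enzyme plus substrate dispensed, test compounds pinned in, then ATP (5 microM final) added. After 60 min at RT, ADP-Glo reagent 1 for 45 min and reagent 2 for 30 min preceded luminescence imaging.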
BAZ2B inh – inhibitors of human BAZ2B bromodomain; Q9UIF8; AlphaScreen BAZ2B-H3K14Ac peptide displacement; Potency, µM (doses to about 114 µM), without a hit: at the top dose activity change, negative = inhibition, actives largely listed as inhibitors; actives 4.4% (n = 360,000); also: potency is read from the fitted curve at half-maximal effect; % is scaled to controls: 0 for no effect and ±100 for the full control effect; nearly all actives have a fitted effect of over 60% in size
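AlphaScreen displacement of biotin-H3(5-23)K14Ac peptide (50 nM final) from BAZ2B (50 nM final) in PBS pH 7.4, 0.01% Tween-20; complex preformed 30 min RT, then compounds (top 110 uM) 30 min RT, beads 20 min dark.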
HP1b binding inh – inhibitors of HP1-beta chromodomain binding to methylated histone tails; P83916; AlphaScreen HP1-beta / biotin-H3K9me3 peptide binding; Potency, µM (top dose mostly 114 µM), without a hit: at the top dose activity change, negative = inhibition, hits mostly inhibitors; actives 0.56% (n = 390,000); AID 540317; also: potency is read from the fitted curve at half-maximal effect; nearly all actives have a fitted effect of over 70% in size
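AlphaScreen: HP1-beta (50 nM) preformed 30 min with biotin-H3(1-18)K9me3 peptide (50 nM) in PBS pH 7.4, 0.01% Tween-20. Compound added for 30 min at RT, then streptavidin donor/nickel chelate acceptor beads (10 ug/mL) for 30 min.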
JMJD2A Tudor inh – blocks the human JMJD2A Tudor domain; O75164; actives 4.4% (n = 390,000); Potency, µM (top dose mostly 114 µM), inactives show at the highest dose activity change, negative = inhibition, hits mostly inhibitors; AlphaScreen JMJD2A-Tudor / H3K4me3 peptide binding; also: potency is read from the fitted curve at half-maximal effect; % is scaled to controls: 0 for no effect and ±100 for the full control effect; nearly all actives have a fitted effect of over 50% in size
An asterisk follows results filed as active; ? = inconclusive; . = no result shown; [ ] = dose if it differs, or a comment. Unless noted, calls follow the shape of the dose curve; as a rule, active = well fitted inhibition curve with a large enough effect; inconclusive = small, poorly fitted or top-dose-only effect; inactive = no such curve, though single readings can be large or run the other way.

SMILES | L3MBTL1 block | G9a inh | PI5P4Ka inh | BAZ2B inh | HP1b binding inh | JMJD2A Tudor inh
CC(=O)c1ccc(NS(=O)(=O)c2ccc3[nH]c4c(c3c2)CCCC4)cc1 | . | ? | . | 79µM* | -12% | ?
C[C@@H]1NC(=O)[C@H](CCC(N)=O)NC(=O)c2cc([N+](=O)[O-])cc(I)c2NCC[C@@H](C(N)=O)NC1=O | 3% | 11µM* | -8 | ? | 4% | -35%
Cc1cccc(-c2nc(Nc3cccc(O)c3)c3ccccc3n2)c1 | . | 19% | -8 | -7% | 19% | -35%
Cc1nc2cc(N3CCOCC3)c(NC(=O)C3CC3)cc2c(=O)n1Cc1ccccc1 | 3% | 50µM* | -27 | ? | 11% | ?
C/C=C1/C2C=C(C)CC1(N)c1ccc(=O)[nH]c1C2 (stereo not given) | . | 32%[59 µM] | . | . | . | .
Cc1sc2nc(SCC(=O)Nc3ccc(S(N)(=O)=O)cc3)[nH]c(=O)c2c1C | . | 6% | 4 | -29% | 17% | -11%
CC(C)=CCCC(C)c1cc(C(=O)NCCc2ccc(O)cc2)c(N)s1 (stereo not given) | . | . | -19 | . | . | .
CC(C)C(OC(=O)c1cc2sccc2n1C)C(=O)NCC1CCCO1 (stereo not given) | 10% | -2% | . | 22% | 8% | -10%
CCc1ccc(C(=O)NNC(=S)Nc2ccc(S(N)(=O)=O)cc2)s1 | . | 7.9µM* | 2 | -2% | 15% | -2%[11.4 µM]
COc1ccc(OC)c(NS(=O)(=O)c2ccc(-c3cc(C)no3)s2)c1 | . | -9%[59 µM] | . | ? | -11% | -28%
COc1ccc(-c2nc3cnc(N4CCOCC4)nc3n(Cc3cccs3)c2=O)cc1 | . | 2%[0.501 µM] | . | . | . | .
CCOC(=O)NNc1ccc(C(F)(F)F)cn1 | 1% | 7% | 3 | 1% | 12% | 10µM*
CCn1c(SCC(=O)c2ccc3c(c2)OCCO3)nnc1C(C)C | 0% | 45µM* | -14 | 0% | -12% | -16%
Nc1nc(SCC(=O)c2cc(F)ccc2F)n[nH]1 | -10% | 40µM* | -9 | -21% | 1% | -25%
CC(C)(C)C1CCc2c(sc(NC(=O)C3c4ccccc4Oc4ccccc43)c2C(N)=O)C1 (stereo not given) | . | -16%[59 µM] | . | -17% | 26% | -30%
Cc1ccc(-n2c(C)cc(C(=S)N3CCOCC3)c2C)cc1C | -7% | . | . | 50µM* | ? | 45µM*
O=[N+]([O-])c1ccc(Cl)c(CN2CCCCCC2)c1 | -10% | 25µM* | 2 | 56µM* | ? | 1.3µM*
Cc1ccc(S(=O)(=O)Nc2c(C)cc([N+](=O)[O-])cc2C)cc1 | . | . | -1 | . | 11% | -28%
O=C(CNCc1ccccn1)Nc1ccc([N+](=O)[O-])cc1C(=O)Nc1ccccc1F | . | 13% | -10 | 18µM* | 13% | 45µM*
CCN(CC)S(=O)(=O)c1ccc(C(=O)NCc2ccc3[nH]c4c(c3c2)CCCC4)cc1 | -12% | ? | 10 | ? | -3% | -28%
O=C(O)c1ccc(NC(=S)NC(=O)c2ccc(-c3ccccc3)cc2)cc1 | . | 18µM* | -55* | ? | ? | ?
Cc1ccc(CNC(=O)c2ccc(S(=O)(=O)N3CCCCCC3)cc2)cc1 | . | . | 2 | . | . | .
CC(=O)NNC(=S)NC(=O)c1cccc([N+](=O)[O-])c1 | 1% | ? | ? | ? | ? | 8.9µM*
Cc1ccc(NC(=O)/C(=C\c2ccco2)NC(=O)c2ccco2)cc1 | . | 28µM* | 0 | -1% | 47% | ?
Cc1ccc(-n2c(=O)[nH]c3sc4c(c3c2=O)CCCC4)cc1 | . | 5%[59 µM] | . | -15% | 36% | -25%
CCc1ccc(N2C(=O)CC(c3cc(OC)ccc3OC)C3=C2COC3=O)cc1 (stereo not given) | . | -3%[59 µM] | . | -29% | 17% | -14%
Cc1ccc(OCCCN2C(=O)C(=O)c3cc(C)ccc32)cc1 | -24% | -4% | -2 | -19% | ? | -9%
COC(=O)[C@H](C)NC(=O)/C=C/c1ccc(OC)cc1 | 2% | 71µM* | -6 | 1% | 36% | -6%

Screening data (PubChem)
